TGFb SMAD3 inh: blocks TGF-b signaling; AID 588855; HepG2 CAGA-GFP TGF-b/SMAD3 reporter, GFP fluorescence, 18 h; TGF-beta stimulated, 500 pg/mL final; 1.2% of 410,000 active; Potency, µM (series often up to 46.1 µM), most hits filed as inhibitors; also: nearly all actives have a fitted effect of over 65% in size
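GFP signal (ex488/em500-530) from TGF-beta-stimulated HEPG2 CAGA-GFP cells, 500 pg/mL final, 18 h at 37 degrees C in DMEM plus 1% FBS, normalized to unstimulated and DMSO-stimulated controls.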
DT40 TDP1 CPT: DT40-hTDP1 cell growth loss with CPT. chicken DT40 Tdp1-/-;hTDP1 cells + 20 nM CPT, ATP luminescence, 48 h. Potency, µM (titrated, usually from 46.2 µM), usual class: inhibitors. 12% of 420,000 active. AID 686979; also: nearly all actives have a fitted effect of over 55% in size
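Chicken DT40 Tdp1-/- cells stably complemented with human TDP1 were seeded at 400 cells/well in medium containing 20 nM camptothecin, exposed to pin-transferred compounds, and grown at 37 °C for at least 48 hr. Viability was read as ATP luminescence.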
TDP1 block: blocks human tyrosyl-DNA phosphodiesterase 1 | Q9NUW8 | recombinant TDP1, AlphaScreen DNA substrate cleavage | Potency, µM (series often up to 130 µM), actives largely listed as inhibitors | 0.28% of 350,000 active; also: nearly all actives have a fitted effect of over 40% in size
Target sequence (Q9NUW8 whole entry, looked up): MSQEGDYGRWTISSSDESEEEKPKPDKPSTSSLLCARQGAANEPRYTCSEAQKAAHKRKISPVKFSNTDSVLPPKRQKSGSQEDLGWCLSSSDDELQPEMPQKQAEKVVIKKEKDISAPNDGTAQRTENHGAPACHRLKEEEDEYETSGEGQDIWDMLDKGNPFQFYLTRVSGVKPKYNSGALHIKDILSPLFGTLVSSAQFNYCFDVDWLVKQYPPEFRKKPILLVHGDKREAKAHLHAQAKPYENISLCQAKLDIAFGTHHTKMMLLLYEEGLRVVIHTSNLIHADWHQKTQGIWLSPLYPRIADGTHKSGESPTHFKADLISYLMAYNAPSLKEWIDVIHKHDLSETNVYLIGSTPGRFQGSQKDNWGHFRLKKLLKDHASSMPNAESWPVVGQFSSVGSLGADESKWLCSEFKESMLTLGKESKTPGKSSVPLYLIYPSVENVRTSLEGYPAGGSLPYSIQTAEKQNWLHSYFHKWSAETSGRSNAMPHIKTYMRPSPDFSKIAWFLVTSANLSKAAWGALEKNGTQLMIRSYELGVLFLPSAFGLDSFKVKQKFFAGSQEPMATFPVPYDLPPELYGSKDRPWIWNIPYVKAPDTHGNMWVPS
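Tdp1 1 nM final; 15 min RT w/ cpd; substrate 15 nM, 5 min; beads 10 ug/ml, 10 min; AlphaScreen read. Neg ctrl: no enzyme.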
HepG2 viability: HepG2 cytotoxicity, counter-screen for TGF-b inhibitors | HepG2 CAGA-GFP viability, ATP luminescence, 18 h | Potency, µM (doses to about 46.1 µM), hits mostly cytotoxic | 0.76% of 410,000 active
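CellTiter-Glo luminescence gave cytotoxicity after 18 hours at 37 degrees C. The cells were HepG2 CAGA-GFP in 1% FBS DMEM, stimulated with 500 pg/mL TGF-beta after compound addition. %Activity was normalised to no-cell wells (complete cell-killing) and DMSO (no toxicity), and curves were fitted and classified.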
IL-1B inflam inh: inflammasome signaling inhibition, IL-1 beta readout; THP-1 LPS/ATP IL-1B secretion, AlphaLISA, 16 h; active compounds read low; activity change, % at 57.5 µM; 4.7% of 360,000 active; AID 743279; in the data active = activity change below about -50%; inconclusive = mostly about -30% to -49%
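THP-1 cells pretreated 1 hr with compounds (up to 57.5 uM final), then stimulated with LPS (250 ng/mL final) plus ATP (1.25 mM final); secreted IL-1B measured by AlphaLISA after 16 hr, decreased signal indicating inhibition.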
TDP1 cell noCPT: qHTS for Inhibitors of human tyrosyl-DNA phosphodiesterase 1 (TDP1): qHTS in cells in absence of CPT; DT40 Tdp1-/- hTDP1 cells, no CPT, ATP luminescence, 48 h; Potency, µM (top dose mostly 46.2 µM), hits mostly inhibitors; 15% of 420,000 active; also: nearly all actives have a fitted effect of over 55% in size
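Readout: luminescence from CellTiter-Glo after 30 min in the dark at RT. Cells: DT40 Tdp1-/- with stable hTDP1, 400/well. Exposure: compounds alone, ≥48 hr, 37 °C.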
Hits are given with their value; i = inactive; ? = inconclusive; nt = not tested or not shown; ! = not active in a repeat; [ ] = another dose, or the depositor's remark. Shown are actives, neighbours in structure and some others; about 19% of the full set was active somewhere. Unless noted, calls follow the shape of the dose curve; as a rule, active = well fitted curve in the direction sought with a large enough effect; inconclusive = small, poorly fitted or top-dose-only effect, or another doubt; inactive = no such curve, though single readings can be large; an effect the other way counts as inactive or inconclusive.

SMILES	TGFb SMAD3 inh	DT40 TDP1 CPT	TDP1 block	HepG2 viability	IL-1B inflam inh	TDP1 cell noCPT
CNc1ncc(-c2nnnn2-c2ccccc2)c(-c2ccccc2)n1	i	?	i	i	i	?
O=C1Nc2ccccc2N(O)N1c1cc(-c2ccccc2)[nH]n1	i	i	i	i	i	i
O=C(O)c1ccccc1CSc1nc2ccccc2n1Cc1ccccc1C(=O)O	i	i	i	i	i	i
CCCCC[C@H](O)/C=C/C=C\C=C\[C@@H](O)C/C=C\CCCC(=O)O	nt	nt	i	nt	nt	nt
O=C(Nc1ccccc1)Nc1ccc(F)c([N+](=O)[O-])c1	?	16µM	i	i	-90	16µM
Cc1ccc(NS(=O)(=O)c2c(C)ccc3nsnc23)c([N+](=O)[O-])c1	?	i	nt	i	i	i
CN(CC(=O)Nc1ccc(N2CCOCC2)cc1)C(=O)c1cc(F)c(F)cc1Cl	i	i	i	i	i	i
CCCc1nn2c(=O)cc(COC(=O)c3cccc(NC(=O)CCc4ccccc4)c3)nc2s1	i	i	i	i	nt	i
Cc1ccc(C)c(Cn2c(SCC(=O)N(C)Cc3ccccc3)nc3ccccc32)c1	?	26µM	i	i	nt	26µM
Cc1cccc(N(CC(=O)NC2CCCC2)C(=O)c2cc3cc4cccc(C)c4nc3s2)c1C	i	18µM	i	i	?	16µM
S=C(NCCCc1cnc[nH]1)NCCCN(Cc1ccc(Cl)cc1)c1cc(-c2ccccc2)ccn1	?	?	nt	i	nt	?
O=S1(=O)CCOC[C@H](CC2CCCCC2)N1Cc1cccc(C(F)(F)F)c1	?	?	nt	12.6µM!	i	18.4µM
COc1ccc2nc(C)cc(Nc3ccc(C)cc3)c2c1	i	5.8µM	nt	i	?	?
Cc1ccc(NC(=O)Cn2c(=O)n(-c3ccccc3)c(=O)c3ccc(C(=O)NCc4ccc5c(c4)OCO5)cc32)c(C)c1	i	?	i	i	nt	i
CCCCCCCN(C(=O)CCl)c1ccccc1C	i	18µM	i	i	-106	15µM
O=C1CCC(OCc2ccccc2)CCN1CC[C@@H](Sc1ccccc1)c1ccccc1 (stereo partly drawn)	nt	?	nt	nt	i	?
O=S(=O)(c1ccccc1)N1CCC2(CC1)CN(Cc1ccccc1)C2	nt	i	nt	nt	nt	?
COc1ccc(C(=O)NCC2(c3ccccc3)CCOCC2)cc1[N+](=O)[O-]	i	?	i	i	i	29µM
COCCNC(=O)COC(=O)c1cccnc1SC	i	18µM	i	i	i	i
Cc1ccc(-n2nc(C)c3c(C)c(CCC(=O)NCc4ccccc4Cl)c(C)nc32)cc1C	i	i	i	i	nt	?
CCOC(=O)c1sc(=S)n(C)c1NC(=O)c1ccc(OC)cc1	i	2.3µM	i	i	i	21µM
Cc1nc2cc(-c3cccc(F)c3)nn2c(C)c1CCC(=O)NC(C)c1ccccc1 (stereo not drawn)	?	?	i	i	nt	?
Cc1ccc(N(Cc2cccs2)C(=O)COc2ccccc2[N+](=O)[O-])cc1	i	21µM	i	i	nt	23µM
CCn1c(SCC(=O)Nc2ccc(OC)cc2)nc2nc3c(cc2c1=O)CCCC3	i	?	i	i	-83	23µM
CCOC(=O)c1nnc2c(-c3ccc(Cl)cc3)c(C)nn2c1N	?	i	i	i	nt	i
SMILES	TGFb SMAD3 inh	DT40 TDP1 CPT	TDP1 block	HepG2 viability	IL-1B inflam inh	TDP1 cell noCPT
COC(=O)[C@]12CCCCC=C1N(Cc1ccco1)C(=O)[C@H](CC(=O)NCc1cccs1)C2	nt	?	nt	nt	i	23µM
CCc1ccc(CNc2ccc3c(c2)ncn3C(C)(C)C)cc1	?	21µM	i	i	-78	21µM
Cc1ccc(NC(=O)CN2CCSc3ccc(S(=O)(=O)N4CCCC4)cc32)cc1C	?	nt	i	i	nt	nt
CCN(CC(=O)NCc1cccs1)C(=O)c1cccc(S(=O)(=O)N(C)C)c1	?	i	i	i	i	i
O=C1[C@@H]2[C@H]3[C@H](O)[C@H](O)C/C(=N/OC[C@@H](O)COCc4ccco4)[C@H]3CC[C@H]2C(=O)N1c1ccc(F)cc1F	nt	nt	i[21 µM]	nt	nt	nt
Nc1ncnc2c1ncn2[C@@H]1O[C@H](C(=O)N[C@H]2c3ccccc3C[C@H]2O)[C@@H](O)[C@H]1O	i	i	nt	i	i	i
Cc1c(C(=O)COC(C)(C)C)[nH]c2ccccc12	i	21µM	i	i	i	?
COc1ccc(/C=C2\COc3ccccc3C2=O)c(OC)c1	?	21µM	i[0.0935 µM]	i	i	?
COc1ccccc1N(Cc1ccccc1)S(=O)(=O)c1cccc(C(=O)NC2CC(C)(C)NC(C)(C)C2)c1	i	18µM	nt	13µM	?	18µM
O=C(NN1CCOCC1)c1cc(-c2cccc(Cl)c2)nc2ccccc12	i	?	i	i	i	?
O=C(CN1CCCC1)Nc1cc(C(F)(F)F)cc(C(F)(F)F)c1	i	i	nt	i	-69	i
CCc1ccccc1NC(=O)CCC(=O)N1CC(C)Oc2ccc(C)cc21 (stereo not drawn)	i	?	i	i	nt	?
Cc1ccc(NC(=O)CSc2ncnc3ccccc23)cc1S(=O)(=O)N1CCCCC1	?	26µM	i	i	-95	?
OCCN(CCO)c1ccc(C(c2ccccc2Cl)c2ccc(N(CCO)CCO)cc2Cl)c(Cl)c1	i	?	i	i	?	18µM
O=C(Nc1cccc(S(=O)(=O)N2CCCCC2)c1)c1ccc(OCC2CCCO2)cc1 (stereo not drawn)	i	20.6µM	i	i	i	16.4µM
Cc1onc(-c2ccccc2Cl)c1C(=O)Nc1cccc2cccnc12	i	9.2µM	i	i	i	4.1µM
COc1ccc(CNC(=O)c2cccn2-c2nnc(N3CCCC3)s2)c(OC)c1	i	?	i	i	nt	16µM
COc1ccc(C(=O)NCCC2=CCCCC2)cc1OC	i	i	i	i	i	i
COc1ccccc1NS(=O)(=O)c1cc(C(=O)N2CCN(C/C=C/c3ccccc3)CC2)ccc1C	?	?	i	i	i	?
CC(C)(C)OC(=O)N1CCC(CNC(=O)c2ccccc2)CC1	i	i	i	i	i	i
Cc1nc(SCC(=O)Nc2ccc(F)cc2)c(C#N)c(C)c1CC(=O)c1ccc(Br)cc1	?	16µM	i	i	i	?
CS(=O)(=O)N(CCc1ccccc1)CC(=O)N1CCCCCC1	i	i	nt	i	i	i

Source: PubChem BioAssay
